We go through 40 sequences from the OligoGym collection.
Further: reference of the scale not given here.

For one assay, the target named is MYO1F. As to the kind of experiment: pooled miR-30 sensor sort-seq; sequence = guide strand. The note with it: shRNA.
Consider TTGGCTGCCACTGTCTTCCCAG, for which the sensor-assay potency score (higher = more potent) was -0.239.
On the same count and under the same terms, in the case of TTGTTGTTGCGCACAGTCTTGG it was -0.625; in that of TTGGCTTGTTTCTTGATCTTGG, 0.371.
The same measure, in the same setting: then TTCTGGAAGATCTCGAAGCCGT, with -0.863.
Same read-out and setting: in the case of AAAGTCGCTTCTGTCGTCCGTG it was -0.528; in that of TTCTTGACAAAGACCTTGGTGC, 0.169.
In the case of TAGTGTGTCGCTGAAGGTGAGG, the sensor-assay potency score (higher = more potent) was -0.748.
The same measure, in the same setting: in the case of TTCTTCACTTTCTCTCGCCCAA it was -0.544.
With TCATTTTGCATGACCACGCGGG, the sensor-assay potency score (higher = more potent) is -0.396.

Another assay concerns the target MYRIP. Described as above. Particulars: shRNA.
ATCTTCTGCAGGATTGTCGTGG: the sensor-assay potency score (higher = more potent) was -0.78.
The same measure, in the same setting: in the case of TTTAATAGTAAATTAAATCTTT it was -0.26; in that of TTTTCGTATAATCTTCTGCAGG, -1.35.
In turn, ATTGCTAACTCGTACAGCCTGT displayed a sensor-assay potency score (higher = more potent) of -0.149.
Still for that read-out and setting: then TTTTGCTTTGAATCACACCAAC, with -1.21.
Same read-out and setting: then TAACACAACAATAGTTGCTTTT, with -1.01; and TTATCTCTTATAAACACTCTAA, with -0.392; and TTAAATAATAATTCCCACCTTC, with 0.152.
Same read-out and setting: in the case of TTTTGCTCTTCTGTTTTCGTAT it was -0.368; in that of TGACACATAACACAGCATCAGC, -1.31.

Another assay has as its target MYST1. The description is as above. Particulars: shRNA.
Turning to TTGACTTGCTTGTGCTTGGGGG, the sensor-assay potency score (higher = more potent) was found to be 0.169.
The sequence TTGTCCACATACTTCACCTTGG registered a sensor-assay potency score (higher = more potent) of -0.263.
On the same count and under the same terms, then TTGCGGTAGATCTCTTTCCCGG, with -0.991; and TACAGCATCCTTCACTGTCTTG, with -0.889; and TTTGCCATCAACTTCGTGCACG, with -0.42.
Same read-out and setting: in the case of TACTTCTCTGAGTTCTTCTGTA it was 0.544; in that of TTGGTTGCGAGTGATCTTGCGC, -0.436.
Same read-out and setting: then TACTTGAGGCAGTACTCGCAGA, with -0.834; and TTTGAGGTGCTCCTCCACCAGC, with -1.45.
The sequence TACTTGACCATATTGAGGGATT displayed a sensor-assay potency score (higher = more potent) of -1.22.
Same read-out and setting: in the case of TATTTCATGTACTTGAGGCAGT it was 0.803.
The same measure, in the same setting: in the case of TTGATGGACAGTGTGCCCCGGA it was -0.00673.

A further assay concerns the target MYST4. The assay is described as above. The note with it: shRNA.
In turn, TTGGCTTTTAGCACCATCTGGA returned a sensor-assay potency score (higher = more potent) of 0.342.
Same read-out and setting: in the case of TTATTTTCTGTATAGCTTCAAG it was -0.855; in that of TATTTCAGTATCATCATCCTGA, 0.932.
The same measure, in the same setting: then TTTTCGATTGTACTTTTGCAGG, with -1.34; and TTCAGTAACGACATCCTTGTTT, with -0.1.
Still for that read-out and setting: then TTTGAGAACTGAGCCATCCTGA, with 0.202.
Sequence TTTGATGAGATCATCTTCTGGT displayed a sensor-assay potency score (higher = more potent) of 1.05.
On the same count and under the same terms, in the case of TATACAATAACTGAAATGCTAA it was -0.972; in that of TTACTGTTAGCACAACACTTGT, -0.946.
